SMN2 splice up: enhancers of SMN2 splice variant expression; actives 2.8% (n = 210,000); Potency, µM (highest dose often 46.1 µM), for inactives: at the highest dose activity change, positive = activation, actives largely listed as activators; HEK293 SMN2-luciferase splicing reporter, luminescence, 30-36 h; further: % of control where 0% means no effect; nearly all actives have a fitted effect of over 55% in size
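HEK293 cells carry an SMN2 […]–luciferase reporter in which exon 7 inclusion puts luciferase in frame. Cells were plated 10-12 h before compound addition, then incubated 30-36 h at 37C. ONE-Glo luminescence was read; sodium butyrate at 4.5 mM final served as control.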
ELG1 genotoxic: induces genotoxicity in HEK293T cells with luciferase-tagged ELG1 | HEK293T ELG1-luciferase reporter, luminescence, 16 h | Potency, µM (highest dose often 46 µM), for the others: at the top dose activity change, positive = activation, actives largely listed as activators | actives 1.3% (n = 330,000) | AID 504466; further: % of control where 0% means no effect; nearly all actives have a fitted effect of over 60% in size
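16 hr compound incubation (37 °C, 5% CO2) of HEK293T cells carrying luciferase-tagged ELG1; luciferase then measured by ONE-Glo luminescence after 30 min at RT.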
Rab9 prom act: Rab9 promoter activation; Huh7 Rab9 promoter-luciferase reporter, luminescence, 24 h; actives 2.8% (n = 320,000); Potency, µM (titrated, usually from 9.22 µM), without a hit: at the highest dose activation, negative = inhibition, actives largely listed as activators; further: % of control where 0% means no effect; nearly all actives have a fitted effect of over 60% in size
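Promoter activation is measured as luciferase luminescence in Huh7 cells stably transfected with a Rab9 promoter–luciferase construct, following 24 h compound exposure at 37 °C and 10 min reagent incubation at ambient temperature.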
FLuc counter: firefly luciferase modulation, counter-screen for miR-21 project; Potency, µM (top dose mostly 57.5 µM), inactives show top-dose activity change, negative = inhibition, hits mostly inhibitors; purified FLuc, Km substrates, luminescence inhibition; P08659; actives 6.9% (n = 360,000); AID 588342;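 further: plate controls were vehicle for no effect and reference inhibitor for full effect; nearly all actives have a fitted effect of over 55% in size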
Target sequence (P08659 whole entry, looked up): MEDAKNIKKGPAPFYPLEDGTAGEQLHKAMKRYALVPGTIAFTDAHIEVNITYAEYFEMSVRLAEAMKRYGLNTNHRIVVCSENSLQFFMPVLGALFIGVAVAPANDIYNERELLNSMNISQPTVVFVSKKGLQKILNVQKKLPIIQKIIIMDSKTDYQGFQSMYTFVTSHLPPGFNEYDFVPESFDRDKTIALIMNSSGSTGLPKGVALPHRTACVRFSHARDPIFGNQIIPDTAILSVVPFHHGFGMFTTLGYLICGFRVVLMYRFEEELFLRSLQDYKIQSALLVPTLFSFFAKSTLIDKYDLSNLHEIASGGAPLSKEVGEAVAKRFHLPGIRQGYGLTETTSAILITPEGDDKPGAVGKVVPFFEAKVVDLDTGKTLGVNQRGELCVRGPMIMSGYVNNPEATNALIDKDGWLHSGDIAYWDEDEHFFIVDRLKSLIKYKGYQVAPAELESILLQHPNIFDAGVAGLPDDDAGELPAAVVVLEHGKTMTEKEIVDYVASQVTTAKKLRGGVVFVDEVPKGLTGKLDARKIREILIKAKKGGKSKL
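Purified P. pyralis luciferase (10nM final) with 10uM D-luciferin and 10uM ATP (Km levels) in 50mM Tris acetate pH 7.5, 10mM Mg acetate, 0.01% Tween-20, 0.05% BSA; qHTS 6-point titration, ~60 µM downward; luminescence read.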
KinaseGlo FLuc: blocks Kinase-Glo luciferase, a counter-screen artifact; Kinase-Glo luciferase, ATP luminescence, 8 min; Q27757; actives 0.28% (n = 200,000); Potency, µM (series often up to 38.3 µM), without a hit: top-dose activity change, negative = inhibition, hits mostly inhibitors; further: on the % scale 0 is the no-effect control and ±100 the full control effect; nearly all actives have a fitted effect of over 60% in size
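Light output from Kinase-Glo luciferase with luciferin and 10 uM ATP in 50 mM imidazole pH 7.2, KCl, MgCl2, Tween 20, BSA; compound pin-delivered, 8-min ambient incubation, then luminescence read.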
NPC1 prom act: activates the NPC1 promoter; AID 485313; Potency, µM (doses to about 9.22 µM), for the others: at the highest dose activation, usual class: activators; Huh7 NPC1 promoter luciferase reporter, 24 h; actives 2.4% (n = 320,000); further: % of control where 0% means no effect; nearly all actives have a fitted effect of over 60% in size
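Huh7 cells stably carrying NPC1 promoter–luciferase, plated in Opti-MEM with 10% FBS for 2 h, were exposed to compound in DMSO for 24 h at 37 °C; luciferase reagent was added for 10 min and luminescence read.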
Numbers without * were called inactive; u = inconclusive; x = no result given; [ ] = remark or other dose. In the library only some 7.4% were active in any assay of this set; here they are far more common. The call rests on the fitted dose curve; in most records, active means well fitted curve in the direction sought with a large enough effect; inconclusive means small, poorly fitted or top-dose-only effect, or another doubt; inactive means no such curve, though single readings can be large; an effect the other way counts as inactive or inconclusive. Potency means the concentration at half of the fitted maximal effect.

SMILES	SMN2 splice up	ELG1 genotoxic	Rab9 prom act	FLuc counter	KinaseGlo FLuc	NPC1 prom act
O=C(Nc1ccc2cn[nH]c2c1)c1ccccc1F	11µM*	u	2µM*	9.5µM*	-1%	2.2µM*
Cc1ccc(Nc2c(-c3ccc(C)cc3)nc3ccc(C)cn23)cc1	8%	x	x	-2%	x	x
Cn1c(/C=C/c2ccccc2[N+](=O)[O-])nc2ccccc2c1=O	x	4%	u	u	x	u
Clc1cccc(Cl)c1Cn1ccc(C2CC2)n1	u	u	3.2µM*	12µM*	-7%	u
Cc1cc(N2CCCCC2)nc2ccc(NC(=O)CCC(=O)NCCC(C)C)cc12	65%	u	3.2µM*	7.6µM*	0%	u
S=C(Nc1ccc2nsnc2c1)N1CCCC1	x	8%	26%	u	-28%	14%
Cc1cccc(NC(=O)COc2ccc(Br)cc2)n1	-10%	14%	11%	24µM*	-5%	14%
Cc1ccc(OCc2nc(-c3ccc(C(=O)N4CCN(c5cccc(C(F)(F)F)c5)CC4)cc3)oc2C)cc1	-6%	x	x	-3%	x	x
COc1ccc(-n2c(C)cc(C(=O)CN3C(=O)NC4(CCCc5sccc54)C3=O)c2C)cc1 (stereo not given)	-33%	-2%	0%	1%	-6%	-2%
Cc1cc(Br)ccc1OCc1nc(-c2cccnc2)no1	u	21µM*	u	u	-3%	29%
CC(=O)N1N=C(c2ccc(C)cc2)OC1c1ccc(C)cc1 (stereo not given)	26%	18µM*	u	17µM*	7%	u
COc1cc(NC(=O)C2CCN(C(=O)c3sc4nc[nH]c(=O)c4c3C)CC2)cc(OC)c1OC	x	x	x	-1%	x	x
COc1ccc(-n2cc(CNCCc3cscn3)c(-c3ccccc3Cl)n2)cc1	x	-2%	0%	24µM*	-5%	-1%
O=C(NCCS(=O)(=O)N1CCN(c2ccc(F)cc2)CC1)c1cccc(C(F)(F)F)c1	x	x	x	3%	x	x
CCCCNC(=O)c1c(-c2ccccc2)c(-c2ccccc2)nn(C)c1=O	-2%	x	x	-1%	x	x
C=CCC(Nc1ccc(OC)cc1)(C(=O)OCC)c1ccccc1 (stereo not given)	9%	x	x	x	-1%	x
CCCOC(=O)c1c(NC(=O)C2c3ccccc3Oc3ccccc32)sc2c1CCC(C)C2 (stereo not given)	9%	x	x	2%	x	x
Cc1cc(C)nc(Nc2n[nH]c(-c3cccc4ccccc34)n2)n1	-12%	3%	30%	12µM*	1%	26%
COc1cccc(NC(=O)C2=COCCO2)c1	x	u	3.2µM*	u	x	u
CCN(CC)C(=O)c1cc(-c2ccccc2OC)on1	12%	u	u	17µM*	-9%	u
CC(=O)c1cc2c(cc1O)OC(C)(C)C=C2	-3%	x	x	x	-5%	x
N/C(=N\OC(=O)Cc1cccc2ccccc12)c1ccccn1	4%	u	23%	u	2%	25%
O=C(Nc1ccc(F)c(Cl)c1)N1CCN(C(=O)c2nsc3ccccc23)CC1	-21%	x	x	0%	x	x
Cn1cnc2cc(NC(=O)c3cccs3)ccc21	x	u	2.8µM*	17µM*	-15%	u
CCN1CCN(CCCNC(=O)Cn2nc(C)n3c(cc4c(OC)cccc43)c2=O)CC1	-10%	x	x	4%	x	x
Cc1cccc(Nc2nc3c(S(=O)(=O)c4ccc(Br)cc4)nnn3c3ccsc23)c1C	x	x	x	-4%	x	x
O=C(/C=C\Nc1ccc2c(c1)OCO2)c1ccc2c(c1)OCO2	u	2.3µM*	0.79µM*	0.13µM*	u	4µM*
CCc1ccc(S(=O)(=O)Nc2cc3c(cc2C)n(C)c(=O)n3C)cc1	x	u	-34%	3%	x	-32%
Cc1ccc2nc(-c3cc(NC(=O)c4ccc5c(c4)OCCO5)ccc3Cl)oc2c1	6%	x	x	u	x	x
Nc1c(-c2ccccc2)c(CN2CCOCC2)nn1-c1ccccc1	5%	2%	3%	0%	0%	2%
